Experimental data: PubChem BioAssay
Records with an inconclusive call do not appear. The source made the active and inactive calls.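 Rule for the calls, unless noted: active = percent response above 42, roughly 3 SD of non-fluorescent test compounds; inactive = the rest.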

Key:
[1] = yeast TOR pathway RPL19A-GFP modulators, primary screen, cell-based, S. cerevisiae, multiplex flow cytometry (AID 1862; in the data active = percent of DMSO control GFP below about 86%;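 note: lower values mimic rapamycin by blocking the RPL19A rise seen in DMSO cells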); details: S. cerevisiae RPL19A-GFP strain, flow cytometry fluorescence, 3 h; at 10 µM; stronger effect = lower value
[2] = modulators of MEP2-GFP levels in yeast, primary screen, S. cerevisiae, multiplex flow cytometry (AID 1867;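 active = GFP response, as percent of the DMSO control, above the screen-wide mean plus 3 SD, about 139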;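 note: median GFP channel fluorescence of barcode-gated MEP2-GFP cells measured by flow cytometry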); details: S. cerevisiae MEP2-GFP strain, 3 h, at 10 µM, stronger effect = higher value, 100% means same as DMSO wells
[3] = modulators of CIT2-GFP expression in yeast, primary screen, S. cerevisiae, GFP fusion, multiplex flow cytometry (AID 1870;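 active = percent response above a set limit, the screen-wide mean plus 3 SD, cut at about 130% in these data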;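 note: barcoded CIT2-GFP strain pooled with four other GFP strains with rapamycin as positive control; median GFP fluorescence per well over plate mean of DMSO wells so 100% = DMSO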); details: 3 h, at 10 µM, stronger effect = higher value
[4] = modulators of LAP4-GFP expression in yeast, primary screen, S. cerevisiae, multiplex flow cytometry (AID 1873;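 active = GFP signal, as percent of the solvent control, above the screen mean plus 3 SD, about 149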); details: 3 h, at 10 µM, stronger effect = higher value
[5] = modulators of AGP1-GFP expression in yeast TOR pathway, primary screen, cell-based, multiplex flow cytometry, S. cerevisiae (AID 1887;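 active = GFP signal above the screen-wide mean plus 3 SD, that is over about 124.5% of the solvent control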;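 note: AGP1-GFP fusion strain of S. cerevisiae within a five-strain barcoded multiplex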); details: 3 h, at 10 µM, stronger effect = higher value
[6] = inhibitors of CD8+ T cell-vesicle binding, pilot screen, LFA-1/ICAM-1 modulator project, MLPCN validation set, flow cytometry (AID 2523;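 active = response below a set limit, under 55% cells CD8-positive and vesicle-bound, and CD8 cells' 90th-percentile brightness under 279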;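 for vesicle binding response: mean PE anti-B7-1 fluorescence of CD8+ cells relative to row control; 100% = QL9-loaded vesicles with DMSO vehicle in the same plate row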); details: 2C mouse CD8+ T cells, at 7 µM, stronger effect = lower value; double positive events: measured here: CD8+/vesicle+ event percentage
[7] = biological target: Integrin beta-1 (Homo sapiens) + Integrin alpha-4 (Homo sapiens) (UniProt P13612+P05556); assay: inhibition of HUTS-21 binding to VLA-4, pilot screen, VLA-4 allosteric modulator project, U937 cells, HUTS-21 mAb, flow cytometry, validation set (AID 2674;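 active = inhibition above 50%, about 3 SD of the validation set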;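 note: antibody binding induced by the VLA-4 ligand LDV present at three times its Kd; 0% = LDV ligand with antibody and no compound and 100% = antibody without LDV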); details: HUTS-21 LIBS mAb binding, at 6.7 µM, stronger effect = higher value, binding induced by LDV ligand
[8] = superoxide lowering in aged yeast cells, pilot screen, validation compound set (AID 2706;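 active = superoxide response below 65% of plate, a cut near 3 SD across the whole screen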;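 note: yeast exposed to compound for one week at 30 degrees C before staining; 100% = mean of all compound wells on the same plate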); details: S. cerevisiae aging, superoxide DHE fluorescence; at 10 µM; stronger effect = lower value
[9] = biological target: Beta-adrenergic receptor kinase 1 (Homo sapiens) (UniProt P25098); assay: GRK2 binders displacing RNA aptamer, biochemical, validation, human GRK2, bead flow cytometry (AID 488806;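 active = aptamer binding inhibition above 30%, about 3 SD of noise from non-fluorescent compounds; inactive = inhibition at or below 30%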); details: bead-bound GRK2, FAM-aptamer displacement, at 10 µM, stronger effect = higher value
[10] = biological target: Beta-2 adrenergic receptor (Homo sapiens) (UniProt P07550); assay: beta2AR agonists driving receptor internalization, pilot screen, cell-based, FAP fluorogen, flow cytometry, validation set (AID 504459); details: Am2.2-beta2AR cells, FAP surface receptor flow cytometry; at 10 µM; stronger effect = higher value;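 note: agonist-driven loss of surface beta2AR via internalization measured by FAP dye flow cytometry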
[11] = biological target: AP-2 complex subunit beta (Homo sapiens) (UniProt P63010); assay: inhibitors of arrestin peptide binding to AP2, pilot screen, biochemical, validation set, GST-AP2 beads, flow cytometry (AID 504541;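 active = inhibition above 54%, about 3 SD of non-fluorescent compounds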;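 note: AP2 carries R879A mutation and is captured from E. coli lysate; bead-bound FITC arrestin peptide fluorescence measuring arrestin peptide binding to AP2; 0% = DMSO wells and 100% = excess unlabeled arrestin peptide control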); details: FITC arrestin peptide, at 10 µM, stronger effect = higher value, AP2 beta2 appendage fragment, R879A mutant
[12] = yeast V-ATPase proton transport modulators, S. cerevisiae, pHLuorin, HTS validation (AID 504600; in the data active = response above about 15%;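 note: plate controls were DMSO for no effect and reference compound for full effect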); details: S. cerevisiae pHLuorin cytosolic pH, at 10 µM, stronger effect = higher value
[13] = test system: anti-desmoglein-3 scFv antibody binding to human DSG3; assay: inhibitors of anti-DSG3 scFv binding to DSG3, pilot screen, biochemical, validation compound set, bead-based, flow cytometry (AID 588368;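 active = binding below the plate cutoff, the plate median minus 3 SD, with a reading above zero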;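 note: signal is the median channel fluorescence of bead-bound GFP antibody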); details: Protein G beads, DSG3-Fc, scFv-GFP binding, at 10 µM, stronger effect = lower value
[14] = inhibitors of fungal efflux pumps CDR1, CDR2, MDR1, pilot screen, validation compound set, multiplex, phenotypic (AID 588506;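 active = efflux inhibition above 0.42, the validation set average plus 4 SD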;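 note: Nile Red retained in cells so higher fluorescence means more efflux inhibition; 0 = negative control wells and 1 = enniatin B 25 µM full block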); details: S. cerevisiae pump-expressing triplex, Nile Red efflux flow cytometry; at 10 µM; stronger effect = higher value; the pumps come from Candida albicans
[15] = biological target: ATP-binding cassette sub-family B member 6 (Homo sapiens) (UniProt Q9NP58); assay: ABCB6 transporter inhibitors, pilot screen, K562-ABCB6 cells, flow cytometry, validation set (AID 588550;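 active = inhibition above the screen-wide mean plus 3 SD, about 51%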;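 note: 0% = DMSO wells and 100% = benzethonium chloride 70 µM positive control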); details: K562-ABCB6 porphyrin accumulation, 1 h, at 10 µM, stronger effect = higher value
[16] = promoters of myeloid differentiation in arrested cells, primary screen, cell-based, GFP/MAC1 double positive, flow cytometry, validation set (AID 588685;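 active = differentiation response of at least 50%, scaled between solvent and reference control, from cells with both markers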;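 note: compound exposure lasts four days before antibody staining and flow analysis; 0% = DMSO wells and 100% = 5 µM fulvestrant positive control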); details: ER-HoxA9 marrow cells, stronger effect = higher value, normalized: vehicle 0, fulvestrant 100

Integrin beta-1 (Homo sapiens) + Integrin alpha-4 (Homo sapiens), sequence (P05556 whole entry, looked up): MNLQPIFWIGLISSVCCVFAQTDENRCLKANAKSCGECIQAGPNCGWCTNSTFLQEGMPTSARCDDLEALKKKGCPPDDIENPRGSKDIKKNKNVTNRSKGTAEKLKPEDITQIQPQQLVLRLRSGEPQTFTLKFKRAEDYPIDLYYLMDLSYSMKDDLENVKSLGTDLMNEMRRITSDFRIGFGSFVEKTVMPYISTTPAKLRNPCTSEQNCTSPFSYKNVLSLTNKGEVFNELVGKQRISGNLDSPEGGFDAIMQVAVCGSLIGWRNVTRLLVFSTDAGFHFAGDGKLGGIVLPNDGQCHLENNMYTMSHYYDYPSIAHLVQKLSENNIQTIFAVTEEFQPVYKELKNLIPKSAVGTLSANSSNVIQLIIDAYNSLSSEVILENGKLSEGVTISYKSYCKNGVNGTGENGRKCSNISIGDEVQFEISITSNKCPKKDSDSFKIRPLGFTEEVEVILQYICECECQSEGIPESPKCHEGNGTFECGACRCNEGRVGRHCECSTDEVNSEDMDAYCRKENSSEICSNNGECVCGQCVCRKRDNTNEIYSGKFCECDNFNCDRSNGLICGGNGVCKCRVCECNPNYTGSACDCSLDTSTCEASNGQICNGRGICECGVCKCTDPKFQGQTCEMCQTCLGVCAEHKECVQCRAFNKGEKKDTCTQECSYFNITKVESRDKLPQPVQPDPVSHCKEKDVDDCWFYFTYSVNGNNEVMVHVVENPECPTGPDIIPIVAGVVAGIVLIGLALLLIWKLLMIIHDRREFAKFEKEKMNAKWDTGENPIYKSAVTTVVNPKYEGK
Integrin beta-1 (Homo sapiens) + Integrin alpha-4 (Homo sapiens), sequence (P13612 whole entry, looked up): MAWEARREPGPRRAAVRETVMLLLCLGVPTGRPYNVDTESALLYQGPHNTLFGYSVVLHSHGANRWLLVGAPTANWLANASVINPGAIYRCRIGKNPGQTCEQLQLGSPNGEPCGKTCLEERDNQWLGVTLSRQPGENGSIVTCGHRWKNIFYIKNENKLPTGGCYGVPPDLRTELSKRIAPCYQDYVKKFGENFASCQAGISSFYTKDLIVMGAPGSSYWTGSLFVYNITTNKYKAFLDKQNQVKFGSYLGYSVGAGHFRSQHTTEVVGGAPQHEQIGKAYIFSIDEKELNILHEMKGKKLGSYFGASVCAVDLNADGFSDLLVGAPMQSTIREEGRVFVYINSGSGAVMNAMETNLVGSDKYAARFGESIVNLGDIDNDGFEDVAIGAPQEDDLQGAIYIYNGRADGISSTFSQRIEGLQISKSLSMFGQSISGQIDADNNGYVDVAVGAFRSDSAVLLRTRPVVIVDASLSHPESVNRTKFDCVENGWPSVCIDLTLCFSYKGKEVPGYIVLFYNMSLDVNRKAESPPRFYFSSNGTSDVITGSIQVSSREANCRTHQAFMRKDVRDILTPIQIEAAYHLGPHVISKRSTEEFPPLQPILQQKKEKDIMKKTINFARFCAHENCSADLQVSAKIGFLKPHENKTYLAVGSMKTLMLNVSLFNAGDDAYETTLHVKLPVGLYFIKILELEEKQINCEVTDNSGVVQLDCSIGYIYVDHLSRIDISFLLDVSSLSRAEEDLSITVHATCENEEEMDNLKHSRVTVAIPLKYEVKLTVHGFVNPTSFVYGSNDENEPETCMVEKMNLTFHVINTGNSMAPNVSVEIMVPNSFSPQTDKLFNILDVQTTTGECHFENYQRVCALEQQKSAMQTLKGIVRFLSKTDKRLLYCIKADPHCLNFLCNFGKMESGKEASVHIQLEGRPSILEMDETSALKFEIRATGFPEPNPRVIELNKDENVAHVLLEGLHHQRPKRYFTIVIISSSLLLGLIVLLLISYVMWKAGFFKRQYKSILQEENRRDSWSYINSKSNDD
ATP-binding cassette sub-family B member 6 (Homo sapiens), sequence (Q9NP58 whole entry, looked up): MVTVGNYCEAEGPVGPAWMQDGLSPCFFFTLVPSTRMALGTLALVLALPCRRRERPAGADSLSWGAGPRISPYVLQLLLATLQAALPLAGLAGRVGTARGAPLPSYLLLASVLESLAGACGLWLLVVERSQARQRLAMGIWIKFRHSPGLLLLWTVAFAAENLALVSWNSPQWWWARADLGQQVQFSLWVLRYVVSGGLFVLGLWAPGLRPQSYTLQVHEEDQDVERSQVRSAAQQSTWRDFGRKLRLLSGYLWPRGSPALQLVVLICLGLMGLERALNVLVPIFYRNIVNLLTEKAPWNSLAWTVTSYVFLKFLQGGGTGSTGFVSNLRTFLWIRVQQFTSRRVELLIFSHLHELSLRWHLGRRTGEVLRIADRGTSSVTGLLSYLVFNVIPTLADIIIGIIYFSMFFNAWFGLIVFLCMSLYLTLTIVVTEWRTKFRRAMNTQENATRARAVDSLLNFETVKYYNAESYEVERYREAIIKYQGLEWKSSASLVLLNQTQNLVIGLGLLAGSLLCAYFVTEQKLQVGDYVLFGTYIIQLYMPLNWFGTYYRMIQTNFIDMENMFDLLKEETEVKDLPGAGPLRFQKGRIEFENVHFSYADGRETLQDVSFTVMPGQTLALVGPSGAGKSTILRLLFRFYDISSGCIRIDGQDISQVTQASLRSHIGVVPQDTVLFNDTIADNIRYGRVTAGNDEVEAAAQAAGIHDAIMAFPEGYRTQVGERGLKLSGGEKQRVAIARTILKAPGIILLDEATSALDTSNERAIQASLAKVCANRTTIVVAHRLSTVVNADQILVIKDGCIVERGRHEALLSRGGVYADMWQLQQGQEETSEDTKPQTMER
Beta-2 adrenergic receptor (Homo sapiens), sequence (P07550 whole entry, looked up): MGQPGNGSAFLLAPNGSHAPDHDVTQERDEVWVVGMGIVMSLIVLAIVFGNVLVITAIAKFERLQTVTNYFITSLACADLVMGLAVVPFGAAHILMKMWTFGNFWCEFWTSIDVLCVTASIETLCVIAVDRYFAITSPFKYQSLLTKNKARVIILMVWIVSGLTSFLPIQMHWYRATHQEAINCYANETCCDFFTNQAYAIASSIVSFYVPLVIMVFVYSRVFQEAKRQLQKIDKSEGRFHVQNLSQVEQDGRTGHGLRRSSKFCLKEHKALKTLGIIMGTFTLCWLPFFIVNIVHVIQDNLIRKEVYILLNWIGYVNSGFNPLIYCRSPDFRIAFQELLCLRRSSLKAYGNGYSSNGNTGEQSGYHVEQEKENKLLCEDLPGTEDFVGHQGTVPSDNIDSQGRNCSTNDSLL
Beta-adrenergic receptor kinase 1 (Homo sapiens), sequence (P25098 whole entry, looked up): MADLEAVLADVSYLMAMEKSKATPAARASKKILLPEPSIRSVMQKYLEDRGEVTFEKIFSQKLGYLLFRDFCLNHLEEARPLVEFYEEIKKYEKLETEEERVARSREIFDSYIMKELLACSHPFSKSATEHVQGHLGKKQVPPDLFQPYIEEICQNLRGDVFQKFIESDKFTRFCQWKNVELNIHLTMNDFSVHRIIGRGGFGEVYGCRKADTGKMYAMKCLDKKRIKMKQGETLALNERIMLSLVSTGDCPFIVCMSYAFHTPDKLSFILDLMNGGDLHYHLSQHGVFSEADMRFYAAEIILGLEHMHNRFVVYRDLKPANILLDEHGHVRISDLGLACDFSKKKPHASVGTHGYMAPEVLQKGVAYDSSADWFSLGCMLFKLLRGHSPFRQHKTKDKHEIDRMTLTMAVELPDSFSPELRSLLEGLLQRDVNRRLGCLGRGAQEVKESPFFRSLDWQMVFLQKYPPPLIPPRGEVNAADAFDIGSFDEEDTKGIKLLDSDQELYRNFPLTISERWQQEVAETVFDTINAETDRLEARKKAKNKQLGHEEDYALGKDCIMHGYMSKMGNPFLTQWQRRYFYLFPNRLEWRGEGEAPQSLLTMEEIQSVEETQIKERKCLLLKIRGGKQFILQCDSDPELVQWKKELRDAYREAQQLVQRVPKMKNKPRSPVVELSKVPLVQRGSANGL
AP-2 complex subunit beta (Homo sapiens), sequence (P63010 whole entry, looked up, the tested form may be a part, one chain of several): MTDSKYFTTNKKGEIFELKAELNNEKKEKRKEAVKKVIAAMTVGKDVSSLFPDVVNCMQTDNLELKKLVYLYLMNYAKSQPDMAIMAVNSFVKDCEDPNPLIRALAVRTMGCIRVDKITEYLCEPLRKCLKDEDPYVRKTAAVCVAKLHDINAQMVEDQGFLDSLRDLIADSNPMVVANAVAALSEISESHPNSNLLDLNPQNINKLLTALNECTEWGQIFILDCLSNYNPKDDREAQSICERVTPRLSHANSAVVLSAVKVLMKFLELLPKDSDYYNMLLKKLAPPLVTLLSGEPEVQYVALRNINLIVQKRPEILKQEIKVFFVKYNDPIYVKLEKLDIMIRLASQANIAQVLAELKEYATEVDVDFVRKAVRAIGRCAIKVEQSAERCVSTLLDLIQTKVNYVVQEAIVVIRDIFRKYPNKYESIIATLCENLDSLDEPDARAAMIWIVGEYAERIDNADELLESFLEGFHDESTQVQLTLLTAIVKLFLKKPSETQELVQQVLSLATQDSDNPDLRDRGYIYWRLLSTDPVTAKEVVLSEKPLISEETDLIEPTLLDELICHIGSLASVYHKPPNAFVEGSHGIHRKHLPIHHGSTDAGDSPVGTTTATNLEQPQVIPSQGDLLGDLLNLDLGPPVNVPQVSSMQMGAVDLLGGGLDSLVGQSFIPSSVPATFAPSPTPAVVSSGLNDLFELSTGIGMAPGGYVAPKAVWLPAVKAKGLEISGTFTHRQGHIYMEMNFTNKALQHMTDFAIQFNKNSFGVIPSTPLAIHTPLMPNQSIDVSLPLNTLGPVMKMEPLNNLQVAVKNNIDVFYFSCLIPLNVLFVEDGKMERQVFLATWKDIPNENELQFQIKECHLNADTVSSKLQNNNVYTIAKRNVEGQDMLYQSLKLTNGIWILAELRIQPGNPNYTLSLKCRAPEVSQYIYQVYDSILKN

CCOC(=O)C1CCCN(Cc2nc(Cc3cccc(F)c3)no2)C1 (stereo not drawn)
inactive: percent of DMSO control GFP [1] 99.1% | GFP response vs DMSO [2] 92.6% | percent response of DMSO control [3] 92.4% | GFP response vs DMSO [4] 94.8% | GFP response, % of DMSO [5] 87.2% | vesicle binding response [6] 172% | inhibition [7] 5.61% | superoxide response (% of plate) [8] 90.5% | aptamer binding inhibition [9] -1% | response [10] 20.7% | inhibition [11] 3.77% | response [12] -3.88% | binding (% of control) [13] 106% | efflux inhibition (fraction of control) [14] 0.1 | inhibition [15] 10% | differentiation response [16] 8.59%
58.5%: double positive events [6]

O=C(NC(=S)N1CCCCC1)c1cccnc1
60.8%: double positive events [6]
inactive: percent of DMSO control GFP [1] 102% | GFP response vs DMSO [2] 95.1% | percent response of DMSO control [3] 97.8% | GFP response vs DMSO [4] 108% | GFP response, % of DMSO [5] 99.4% | vesicle binding response [6] 95.6% | inhibition [7] 11% | superoxide response (% of plate) [8] 89.9% | aptamer binding inhibition [9] -3% | response [10] -0.16% | inhibition [11] -15.4% | response [12] -2.13% | binding (% of control) [13] 93.3% | efflux inhibition (fraction of control) [14] -0.07 | inhibition [15] -15% | differentiation response [16] 21.8%

CC(C)CN1CCN(Cc2ccc3ncccc3c2)CC1CCO (stereo not drawn)
inactive: percent of DMSO control GFP [1] 103% | GFP response vs DMSO [2] 96.2% | percent response of DMSO control [3] 118% | GFP response vs DMSO [4] 84.8% | GFP response, % of DMSO [5] 103% | vesicle binding response [6] 290% | inhibition [7] 4.73% | superoxide response (% of plate) [8] 95% | aptamer binding inhibition [9] -1% | response [10] -8.31% | inhibition [11] -6.16% | response [12] 1.7% | binding (% of control) [13] 103% | efflux inhibition (fraction of control) [14] 0.24 | inhibition [15] -9% | differentiation response [16] 6.11%
62%: double positive events [6]

CCCNC(C)C(=O)Nc1ccccc1C (stereo not drawn)
60.4%: double positive events [6]
inactive: percent of DMSO control GFP [1] 100% | GFP response vs DMSO [2] 101% | percent response of DMSO control [3] 101% | GFP response vs DMSO [4] 92.6% | GFP response, % of DMSO [5] 103% | vesicle binding response [6] 130% | inhibition [7] -15.8% | superoxide response (% of plate) [8] 96.4% | aptamer binding inhibition [9] 2% | response [10] 2.61% | inhibition [11] -0.33% | response [12] 4.59% | binding (% of control) [13] 102% | efflux inhibition (fraction of control) [14] -0.16 | inhibition [15] -3% | differentiation response [16] -7.5%

CC(C)CCNC(=O)[C@H](CC(C)C)NC(=O)[C@H]1O[C@@H]1C(=O)O
inactive: percent of DMSO control GFP [1] 108% | GFP response vs DMSO [2] 101% | percent response of DMSO control [3] 112% | GFP response vs DMSO [4] 93.3% | GFP response, % of DMSO [5] 107% | inhibition [7] -4.6% | superoxide response (% of plate) [8] 96.2% | aptamer binding inhibition [9] 3% | response [10] -6.13% | inhibition [11] -12.3% | response [12] 1.19% | binding (% of control) [13] 98.4% | efflux inhibition (fraction of control) [14] 0.08 | inhibition [15] 3% | differentiation response [16] -1.71%
52.8%: double positive events [6]
active: vesicle binding response [6] 39.4%

Clc1ccc(CCNc2ncnc3nc[nH]c23)cc1
inactive: percent of DMSO control GFP [1] 97.4% | GFP response vs DMSO [2] 108% | percent response of DMSO control [3] 92% | GFP response vs DMSO [4] 105% | GFP response, % of DMSO [5] 99.7% | vesicle binding response [6] 127% | inhibition [7] 0.94% | superoxide response (% of plate) [8] 108% | aptamer binding inhibition [9] 4% | response [10] -5.61% | inhibition [11] 5.59% | response [12] -0.06% | binding (% of control) [13] 97.2% | efflux inhibition (fraction of control) [14] 0.08 | inhibition [15] 10% | differentiation response [16] -0.8%
60.8%: double positive events [6]

O=C(c1ccco1)N1CCCN(Cc2nc(-c3ccc4c(c3)OCO4)no2)CC1
inactive: percent of DMSO control GFP [1] 104% | GFP response vs DMSO [2] 103% | percent response of DMSO control [3] 106% | GFP response vs DMSO [4] 98.6% | GFP response, % of DMSO [5] 102% | vesicle binding response [6] 310% | inhibition [7] -0.45% | superoxide response (% of plate) [8] 102% | aptamer binding inhibition [9] 2% | response [10] -9.4% | inhibition [11] 7.41% | response [12] -0.63% | binding (% of control) [13] 94.7% | efflux inhibition (fraction of control) [14] 0.02 | inhibition [15] 10% | differentiation response [16] -11.5%
62.2%: double positive events [6]

CCn1c(/C=C/c2ccccc2)nc2ccccc2c1=O
inactive: percent of DMSO control GFP [1] 98.8% | GFP response vs DMSO [2] 111% | percent response of DMSO control [3] 78.7% | GFP response vs DMSO [4] 122% | GFP response, % of DMSO [5] 92.6% | vesicle binding response [6] 134% | inhibition [7] 7.76% | superoxide response (% of plate) [8] 102% | aptamer binding inhibition [9] 3% | response [10] 18.5% | inhibition [11] -8.94% | response [12] 1.61% | binding (% of control) [13] 101% | efflux inhibition (fraction of control) [14] 0.08 | inhibition [15] 7% | differentiation response [16] 18.4%
59.1%: double positive events [6]

CC(CCCC(C)(C)O)NC(=O)c1ccc(OC2CCN(C(=O)C3CC3)CC2)cc1 (stereo not drawn)
inactive: percent of DMSO control GFP [1] 102% | GFP response vs DMSO [2] 96.3% | percent response of DMSO control [3] 98.6% | GFP response vs DMSO [4] 108% | GFP response, % of DMSO [5] 99.8% | vesicle binding response [6] 200% | inhibition [7] 20.1% | superoxide response (% of plate) [8] 97.8% | aptamer binding inhibition [9] 1% | response [10] -15.1% | inhibition [11] 10.3% | response [12] -0.73% | binding (% of control) [13] 101% | efflux inhibition (fraction of control) [14] 0.08 | inhibition [15] 3% | differentiation response [16] -12%
60.9%: double positive events [6]
